Among all 340,000 compounds or so, about 240 (0.071%) were called active. The call rests on the fitted dose curve. What follows is part of a selection rich in actives, with near analogues and random picks from the rest. Entries that show only a call come without a potency.
Potency means the concentration at half of the fitted maximal effect.

This assay addresses Snurportin-1 (Homo sapiens) + GTP-binding nuclear protein Ran (Homo sapiens) + Importin subunit beta-1 (Homo sapiens) (UniProt O95149+P62826+Q14974). Description: qHTS Assay for Inhibitors of RanGTP induced Rango (Ran-regulated importin-beta cargo) - Importin beta complex dissociation. Further: nearly all actives have a fitted effect of over 45% in size. To be noted: Biochemical FRET Rango-importin beta; series mostly up to 46.1 µM. The text has this:
NIH Molecular Libraries Probe Production Centers Network [MLPCN] NIH Chemical Genomics Center [NCGC] MLPCN Grant: R03 MH090808-01A1 Assay Submitter (PI): Petr Kalab NCGC Assay Overview: The small GTPase Ran regulates transport of macromolecules between the nucleus and the cytoplasm (nuclear transport) and has important functions in mitotic spindle assembly, nuclear envelope (NE) formation and nuclear pore complex (NPC) assembly. RanGTP gradient is thought to promote spindle assembly by providing a spatial clue to microtubule nucleation and Aurora A activation. Because the localized release and binding of importin alpha cargos relays this spatial clue to SAFs, inhibitors of the Rango - importin beta complex can then be used in further understanding their role in cell cycle specifically in mitosis progression. […] Activation of Aurora A has been linked to different types of cancer and a number of Aurora kinase inhibitors are being developed as potential canter therapeutics; therefore, identified inhibitors of this complex could be developed into potential anti-mitotic probes for cancer treatment. Purified recombinant proteins Rango - importin beta and RanGTP-RCC1 stock premixes were provided by the assay submitter. The assay used a fluorescence resonance energy transfer (FRET) Rango biosensor that contains the IBB of human snurportin 1 flanked by yellow fluorescent protein (EYFP) at the amino terminus and cerulean CFP10 at the carboxy terminus. […] RanGTP binding to the complex (in the presence of RCC1) releases the Rango from the complex. The flexibility of the IBB in the freed Rango allows the donor - acceptor fluorophores to interact, resulting in a high FRET signal. Inhibitors will therefore be identified based on the ability to interfere with the FRET signal increase. DMSO treated and no RanGTP-RCC1 (buffer only) wells were used as negative and positive controls respectively. FRET readings were obtained at two time points. FRET reading prior to importin beta addition (pre-read) were used flag potential compound interference; FRET reading after importin beta addition (post-read) were used to identify inhibitors.
NCGC Assay Protocol Summary: Two and a half uL/well of Rango- importin beta premix solution (0.1 uM Rango, 0.25 uM importin beta, 1x PBS, 1mM DTT, 0.02% Tween-20, 0.1% BSA final concentrations) was dispensed into 1536-well assay plates (Greiner, solid black medium-binding plates) with Aurora Discovery BioRAPTR Flying Reagent Dispenser (FRD; Beckton-Dickenson). Compound solution (23 nL) was transferred to the assay plate using Kalypsys pin tool equipped with a 1536-pin tool and incubated at room temperature for 5 min followed by a FRET pre-read using the PerkinElmer Envision plate reader. Two and a half uL/well of RanGTP-RCC1 premix solution (0.6 uM Ran, 2mM GTP, 0.2 uM RCC1, 1x PBS, 1mM DTT, 0.02% Tween-20, 0.1% BSA final concentrations) were then added and incubated at room temperature giving a final reaction volume of 5uL. After 45min FRET post-read was obtained via the Envision plate reader using the same optics and settings as the pre-read (CFP/YFP optimized dual optical module D450/D505; excitation mirror CFP 430/24 nm; and emission filters CFP 486/10 nm and YFP 530/10 nm).
As for `CCCCN(C(=O)CSCc1ccc(C)cc1)c1c(N)n(Cc2ccccc2)c(=O)[nH]c1=O`, the Potency result is “inactive”.

As for `O=C1C(=O)N(c2ccccc2)C(c2ccccc2)C1c1ccccc1` (centres undefined), the Potency result was “inactive”.

As to `CC(C)Sc1nc(N)nc2c1ncn2C1OC(CO)C(O)C1O` (centres undefined), the Potency entry is “inactive”.

On to `CC(C)CN1CC(C)C(=O)N(c2ccccc2)C1=S` (centres undefined), for which the Potency entry is “inactive”.

Turning to `Cc1ccc(S(=O)(=O)N2CCN(C(=O)c3cc(S(=O)(=O)N4CCOCC4)ccc3F)CC2)cc1`, the Potency entry is “inactive”.

With `O=C1CC[C@@H]2CC3(C[C@@H]4CCN1[C@H]24)Nc1cc([N+](=O)[O-])ccc1NC3=NC1CCCCC1` (some centres undefined), the Potency result is “inactive”.

For the molecule `COc1ccc2c(c1)C(=O)CC(c1ccccc1)O2` (centres undefined), the Potency result is “inactive”.

`CN(CCc1ccccc1)C(=O)c1cccc(NC(=O)Cc2cccc(NC(=O)C3CCCN(C(=O)CCc4ccccc4)C3)c2)c1` (centres undefined): the Potency entry was “inactive”.

With `COc1ccc2oc(N)nc2c1`, the Potency entry is “inactive”.

`COC[C@@H]1NS(=O)(=O)c2ccc(Br)cc2O[C@H]1c1ccccc1`: the Potency entry is “inactive”.

Take `CC(NC(=O)c1ccccc1)C(=O)OCC(=O)Nc1cccc(S(=O)(=O)N2CCCC2)c1` (centres undefined): the Potency result is “inactive”.

In the case of `O=C(NN=Cc1ccccc1O)NN=Cc1ccccc1O`, the Potency entry is “inactive”.

On to `CC1CN(Cc2ccco2)C(=S)N(c2ccccc2)C1=O` (centres undefined), for which the Potency result was “inactive”.

For `O=C(c1cccc(S(=O)(=O)N2CCCCCC2)c1)N1CCN(Cc2ccccc2)CC1`, the Potency entry was “inactive”.

Consider `CCC(C)C1(C2CCCC2)NC(=O)NC1=O` (centres undefined), for which the Potency entry was “inactive”.

As for `CC1CCCN(C(=O)Cn2c(=O)oc3cc(S(=O)(=O)N4CCCCC4C)ccc32)C1` (centres undefined), the Potency result was “inactive”.

For the molecule `Cc1onc(-c2c(F)cccc2Cl)c1C(=O)Nc1cccc(S(=O)(=O)N2CCCCC2)c1`, the Potency entry was “inactive”.

Take `COc1cc2c(cc1OC)C1C(=O)c3cc(OS(C)(=O)=O)c(OC)cc3C1N(C)C2=O` (centres undefined): the Potency entry is “inactive”.

Take `O=C1/C(=C\c2ccc([N+](=O)[O-])cc2)CS(=O)(=O)C/C1=C/c1ccc([N+](=O)[O-])cc1`: the Potency result is “inactive”.

As for `COc1ccccc1N(CC(=O)Nc1c(C)n(C)n(-c2ccccc2)c1=O)S(=O)(=O)c1ccccc1`, the Potency result was “inactive”.

As to `CC(C)(C)C(=O)Nc1cccc(-c2ccc[nH]2)n1`, the Potency entry is “inactive”.

Take `CSCCC(NS(=O)(=O)c1ccc(C)cc1)C(=O)N(C)CC(=O)Nc1ccccc1Br` (centres undefined): the Potency result is “inactive”.

`Nc1cc2c(cc1Br)-c1ccc(F)cc1C2=O`: the Potency entry is “inactive”.

Turning to `CC(=O)OCC(=O)C1(O)CCC2C3CC(C)C4=CC(=O)CCC4(C)C3C(O)CC21C` (centres undefined), the Potency entry is “inactive”.

Consider `COc1ccccc1C(=O)c1ccccc1C(=O)c1ccccc1`, for which the Potency result was “inactive”.

Regarding `CC(C)(C)c1nnc2sc(SCC(O)=C(C#N)c3nc4ccccc4[nH]3)nn2c1=O`, the Potency result was “inactive”.

Regarding `COCCNc1nc2nonc2nc1N1CCCC1c1nccs1` (centres undefined), the Potency was 18.4 µM [inconclusive] (active).

On to `Cc1cccc(NS(=O)(=O)c2ccc([N+](=O)[O-])cc2)n1`, for which the Potency entry was “inactive”.

For the molecule `CC(C)c1cc(N=O)cc(C(C)C)c1O`, the Potency entry is “inactive”.

As to `O=C(CC(=O)c1cccnc1)c1ccccc1`, the Potency entry is “inactive”.

As for `Cc1cccc(CC2(O)C(=O)Nc3ccccc32)n1` (centres undefined), the Potency entry was “inactive”.

`Nc1ccc2c(c1)C(O)c1ccc(Cl)cc1-2` (centres undefined): the Potency entry was “inactive”.

Turning to `Cc1ccc(/C=C/C(=O)Nc2ccc([N+](=O)[O-])c(NC(=O)/C=C/c3ccc(C)o3)c2)o1`, the Potency entry was “inactive”.

For the molecule `CCCN(C(=O)COC(=O)CNS(=O)(=O)c1ccc(NC(C)=O)cc1)C1CCS(=O)(=O)C1` (centres undefined), the Potency result was “inactive”.

As to `O=C(NCC1CCCCC1)NCC1CCCCC1`, the Potency result is “inactive”.

For the molecule `O=C(OCCOc1ccccc1Cl)c1cc(S(=O)(=O)N2CCCCC2)ccc1N1CCOCC1`, the Potency entry was “inactive”.

In the case of `COc1cc2c(cc1OC)C(/C=C/c1ccco1)=NCC2`, the Potency is 8.2 µM [inconclusive] (active).

On to `O=C(Nc1ccccc1)Oc1cccc2cccnc12`, for which the Potency result is “inactive”.

Regarding `O=C(CC1CCCCC1)NCc1ccco1`, the Potency entry is “inactive”.

Turning to `O=C(NNC(=O)c1ccccc1O)c1ccccc1O`, the Potency result is “inactive”.

For the molecule `COC(=O)Cc1c(-c2[nH]c3ccccc3c2CC(=O)OC)[nH]c2ccccc12`, the Potency result is “inactive”.

In the case of `CC(=NNC(=S)N1CCCCCC1)c1ccccn1`, the Potency entry is “inactive”.

Regarding `COc1cccc2c1C(=O)c1c(O)c3c(c(O)c1C2=O)CC(O)(C(C)=NNC(=O)c1ccc(Cl)c(Cl)c1)CC3OC1CC(N)C(O)C(C)O1` (centres undefined), the Potency entry is “inactive”.

As for `O=C(CCCCCN1C(=O)c2cccc3cccc(c23)C1=O)NCc1ccco1`, the Potency result is “inactive”.

As for `COc1ccc(CCNC(=O)c2ccc(NC(=O)CC3SC(N4CCCCC4)=NC3=O)cc2)cc1OC` (centres undefined), the Potency entry was “inactive”.

Consider `O=C(Cc1ccc(NC(=O)C2CCCN(C(=O)CCc3ccccc3)C2)cc1)Nc1ccc(C(=O)N2CCOCC2)cc1` (centres undefined), for which the Potency result is “inactive”.

On to `COc1ccc(N)c(C)c1`, for which the Potency entry was “inactive”.

Regarding `CN(C(=O)c1cccc(NC(=O)Cc2ccc(NC(=O)C3CCCN(C(=O)C4CCCC4)C3)cc2)c1)C1CCC1` (centres undefined), the Potency entry is “inactive”.

As for `CCCN(CCC)S(=O)(=O)c1cc2c(cc1Br)CCN2C(=O)CC`, the Potency entry was “inactive”.

For the origin of these results see PubChem BioAssay AID540253 (National Center for Advancing Translational Sciences (NCATS), 2011).
